# Sampled rows, rich in hits. Any-hit rate of the full collection: about 3.1%.
# CF NFkB inh: cystic fibrosis NF-kB activation inhibition; KKLEB NF-kB-GFP reporter, PAF-induced, GFP fluorescence overnight; hit rate 0.86% among 360,000; inhibition, % at 5 µM;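 active means at least 50% inhibition at 5 µM, scaled per plate between neutral and stimulator controls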;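 further: PAF is a Pseudomonas aeruginosa culture filtrate used as stimulus; plate controls were PAF-stimulated DMSO wells for no effect and unstimulated DMSO wells for full effect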
# KKLEB cytotox: reduces viability of KKLEB cystic fibrosis airway cells; AID 602141; hit rate 0.36% among 360,000; KKLEB CF airway cells viability, ATPlite luminescence, overnight; active compounds read low; cells stimulated with P. aeruginosa culture filtrate; activity change (cytotoxicity), % at 5 µM;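 active means corrected activity change at or below -50% at 5 µM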
# ABHD5 PLIN5 PPI: ABHD5-PLIN5 protein interaction inhibition; Q00G26+Q8WTS1; Split G. princeps luciferase complementation, luminescence, 4 h; inhibition, % at 4 µM; hit rate 0.78% among 360,000; AID 602281;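 active means inhibition above the mean inhibition across every tested compound plus 3 SD, cut at about 22% in these data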;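 further: 0% = DMSO only wells and the 100% control is not disclosed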
# Target sequence (Q00G26 whole entry, looked up): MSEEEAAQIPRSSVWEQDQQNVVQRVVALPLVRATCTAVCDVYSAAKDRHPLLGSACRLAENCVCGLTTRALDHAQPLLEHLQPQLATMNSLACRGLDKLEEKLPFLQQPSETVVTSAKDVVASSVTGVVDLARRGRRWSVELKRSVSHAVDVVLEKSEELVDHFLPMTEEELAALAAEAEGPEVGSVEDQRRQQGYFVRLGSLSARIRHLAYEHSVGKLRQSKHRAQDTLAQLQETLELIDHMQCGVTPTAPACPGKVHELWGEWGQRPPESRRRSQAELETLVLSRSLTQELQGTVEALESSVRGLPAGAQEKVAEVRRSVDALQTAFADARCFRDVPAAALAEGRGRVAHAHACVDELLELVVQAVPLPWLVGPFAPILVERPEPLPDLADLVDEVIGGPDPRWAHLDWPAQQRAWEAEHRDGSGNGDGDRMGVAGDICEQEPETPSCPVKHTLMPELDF
# Target sequence (Q8WTS1 whole entry, looked up): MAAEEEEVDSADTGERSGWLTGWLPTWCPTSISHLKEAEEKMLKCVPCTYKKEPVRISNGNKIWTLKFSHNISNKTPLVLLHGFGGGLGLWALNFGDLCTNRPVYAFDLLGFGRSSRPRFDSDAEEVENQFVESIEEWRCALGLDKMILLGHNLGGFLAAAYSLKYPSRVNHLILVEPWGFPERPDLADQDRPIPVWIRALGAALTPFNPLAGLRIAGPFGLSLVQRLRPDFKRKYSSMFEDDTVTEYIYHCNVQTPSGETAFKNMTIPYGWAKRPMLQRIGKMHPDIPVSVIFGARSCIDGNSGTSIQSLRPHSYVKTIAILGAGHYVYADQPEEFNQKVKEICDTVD
# MITF TRPM1 inh: reduces MITF-dependent TRPM1 promoter luciferase signal; SK-MEL-5 TRPM1 promoter luciferase, 24 h; inhibition, % at 12.5 µM; hit rate 0.83% among 330,000; AID 488899;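 active means mean inhibition across replicates of 60% or more, whatever share of single replicates reaches that level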
# Peg3 promoter: Peg3 promoter activity inhibition. HeLa PEG-Prom luciferase reporter, luminescence, overnight. hit rate 1.7% among 360,000. AID 588405. inhibition, % at 20 µM;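 active means inhibition of at least 50% at 20 µM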
# HIF-2a block: inhibitors of HIF-2a; inhibition, % at 18.8 µM; hit rate 0.72% among 360,000; 786-0 RCC cells HIF-2a reporter, luciferase luminescence, overnight; AID 624352;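 active means inhibition of the luminescence signal of 40% or more relative to plate controls, in a single-dose primary screen at 18.75 µM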
# Starred values were filed as active, the others as inactive; / = no result given.
SMILES,CF NFkB inh,KKLEB cytotox,ABHD5 PLIN5 PPI,MITF TRPM1 inh,Peg3 promoter,HIF-2a block
CCOC(=O)C1=C(Cc2ccc(Cl)cc2)C(=O)c2ccccc2C1=O,6,-4,42*,17,50*,-112
CN1CCN(c2ccc(NC(=S)NC(=O)c3cccc4ccccc34)cc2)CC1,-31,0,5,64*,69*,-38
OC(c1cccc(Cl)c1)c1ncc(-c2ccc(Oc3ccccc3)cc2)[nH]1 (centres undefined),17,-10,-22,/,54*,-33
O=C(NCc1nc(-c2ccc(C(F)(F)F)cc2)no1)Nc1ccc(OC(F)(F)F)cc1,33,-29,3,-8,74*,3
COc1ccc(S(=O)(=O)NCCC(=O)NC2CCCCC2C)cc1[N+](=O)[O-] (centres undefined),-9,18,0,13,4,-7
CC(=O)[C@H]1CC[C@H]2[C@@H]3C[C@H](C)C4=CC(=O)CC[C@]4(C)[C@H]3[C@@H](O)C[C@]12C,57*,20,5,-22,-7,17
CCCc1ccc(-c2cc(C(=O)N/N=C/c3ccc([N+](=O)[O-])o3)c3ccccc3n2)cc1,-4,-51*,-2,51,-121,-109
Cc1ccccc1N(C(=O)c1snc(C(N)=O)c1N)C(C(=O)NCc1ccccc1)c1ccc(O)cc1 (centres undefined),15,3,-8,6,49,21
CCOC(=O)C1=C(COc2ccccc2)NC(=O)NC1c1ccc(Br)cc1 (centres undefined),-8,-32,0,-4,27,20
NC1=C(Cl)C(=O)c2ccc(S(N)(=O)=O)cc2C1=O,89*,-95*,-18,96*,110*,97*
Cc1ccc(NC(=O)CCSc2nnc(C)o2)cc1,5,4,-5,-12,-11,9
CC1CC(=O)N(CC(=O)NCc2ccc(F)cc2)c2ccccc2S1(=O)=O (centres undefined),-13,6,-1,-5,10,-3
CN(C)c1ccc(/C=N/Nc2cccc(C(=O)O)c2)cc1,14,2,1,84*,-162,25
Cc1cccc2c1-c1sc(C(=O)NCCCN3CCC(C)CC3)cc1CO2,8,4,12,2,75*,-20
CCOC(=O)c1ccc(N2C(=O)c3n[nH]c(-c4ccco4)c3C2c2ccc([N+](=O)[O-])cc2)cc1 (centres undefined),-10,-5,16,20,60*,20
O=C(N=Nc1c(O)[nH]c2ccc([N+](=O)[O-])cc12)c1ccccc1Cl,-38,-3,-3,-9,-43,-82
O=Cc1cn(-c2ccccc2)nc1-c1ccc(F)cc1,-26,1,1,-37,-89,-217
CC(C(=O)Nc1cccnc1)C1Sc2ccccc2NC1=O (centres undefined),7,7,-1,14,-59,-35
Cc1nc2cc(N3CCCCC3)c(NC(=O)c3ccncc3)cc2c(=O)n1Cc1ccccc1,15,-7,2,5,86*,-3
CC12CCC(=O)N1C(C(=O)NCc1ccccc1Cl)CS2 (centres undefined),1,2,-5,5,8,8
Cc1ccc(OCC(=O)Nc2ccc(O)c(-c3nc4ccccc4o3)c2)cc1,70*,-61*,7,42,52*,5
CCNC(=O)c1ccccc1SCC(=O)Nc1ccc(F)cc1,-11,3,4,10,7,3
Fc1ccc(-c2nnc(-c3ccc(Cl)cc3Cl)o2)cc1,-52,-55*,1,/,-109,-118
CN(C)CCOc1ncnc2c1oc1ccccc12,-18,-4,-3,6,8,-16
Cc1nc(N2CCN(c3ccccn3)CC2)c2c(C)c(C(=O)N3CCN(c4ccc(F)cc4)CC3)sc2n1,4,-7,1,-4,58*,20
SMILES,CF NFkB inh,KKLEB cytotox,ABHD5 PLIN5 PPI,MITF TRPM1 inh,Peg3 promoter,HIF-2a block
CNc1cc(-c2ccc(OC)c(OC)c2)ncn1,32,-5,16,/,-160,-221
CCCc1cc(=O)oc2cc(OCC(=O)NCCc3c[nH]c4ccccc34)ccc12,-7,4,-9,0,57*,0
Cc1c2ccccc2nc2ccccc12,-32,7,-5,1,-3,-6
CCC(C)NC(=O)c1cc(S(=O)(=O)N2CCCCC2)c[nH]1 (centres undefined),1,-9,2,-16,-12,12
Cc1cccc(C)c1NC(=O)CSc1nc2[nH]c(=O)cc(O)c2s1,-1,8,-11,-4,-5,13
Cc1ccnc(NC(=O)c2cc3cc(F)ccc3s2)c1,-4,-14,-8,-50,-238,-229
Cc1cccc(-n2cc(C(=O)O)c(=O)cc2C)c1,4,3,1,19,-1,3
CCn1c2ccccc2c2cc(/C=N/NC(=O)c3ccncc3)ccc21,-10,-24,3,4,62*,11
O=C(c1ccccc1)N1CCN(CCc2ccccn2)CC1,17,-9,-2,5,7,11
COCc1c(C(=O)Nc2ccc3nc(N4CCOCC4)sc3c2)oc2ccccc12,3,6,-7,-5,51*,-63
CCOc1ccc(OCCC(=O)Nc2ccccc2C(=O)NC2CC2)cc1,-2,-8,-1,/,-2,1
C=CCn1c(SCC(=O)NCCCC)nc2scc(-c3ccco3)c2c1=O,-3,5,40*,6,20,21
CCN(CC)CCCNc1ccc(-c2nnc(-c3ccc(OCC(C)C)cc3)o2)cn1,3,-19,20,77*,113*,16
N#Cc1c(C#N)c(SSc2c(C#N)c(C#N)c(N)n2-c2ccccc2)n(-c2ccccc2)c1N,88*,-89*,-6,93*,105*,7
COc1ccc(CNC(=O)C(C)c2ccc([N+](=O)[O-])cc2)cc1 (centres undefined),-12,7,4,5,14,11
O=C(N/N=C/c1cc(Br)cc(Cl)c1O)c1ccc2c(c1)OCO2,11,-12,2,25,55*,-8
Cc1ccc(C(=O)NCCNS(C)(=O)=O)cc1,1,7,-7,-17,-7,-13
CS(=O)(=O)c1ccc(-c2nnc(NC(=O)c3cccc(N4C(=O)CCC4=O)c3)o2)cc1,22,0,4,3,1,6
COc1ccc(OCCCn2cc(/C=C3/C(=N)N4C=C(C)SC4=NC3=O)c3ccccc32)cc1,35,-42,-2,3,51*,-87
Cc1ccc(C(=O)Nc2ccc(S(=O)(=O)N3CCCC3)cc2)o1,7,5,1,-9,5,-1
CCCCN(Cc1cc2cc(C)ccc2[nH]c1=O)C(=O)c1ccccn1,-2,-3,2,12,11,8
CC1=NNC(=O)/C1=C\c1cn(-c2ccccc2)nc1-c1ccc(F)cc1,91*,-83*,6,92*,112*,94*
